According to publication PMC7862700, “An all-to-all approach to the identification of sequence-specific readers for epigenetic DNA modifications on cytosine”:

Experiments:
Test in all cases: DAPPL (digital affinity profiling via proximity ligation, sequencing); 10 mM Tris-HCl pH 7.5, 50 mM NaCl, 1 mM DTT, 4% glycerol, room temperature, 30 min; GST-TFs on glutathione beads, 16-mer random dsDNA library, 0.1% formaldehyde crosslink after washing; high values mean tight binding
[1] = molecular target: T1, FLI1 (Homo sapiens, UniProt Q01543 1-452); conditions: protein: recombinant; tags: N-terminal GST; dsDNA, one strand shown
T1 sequence: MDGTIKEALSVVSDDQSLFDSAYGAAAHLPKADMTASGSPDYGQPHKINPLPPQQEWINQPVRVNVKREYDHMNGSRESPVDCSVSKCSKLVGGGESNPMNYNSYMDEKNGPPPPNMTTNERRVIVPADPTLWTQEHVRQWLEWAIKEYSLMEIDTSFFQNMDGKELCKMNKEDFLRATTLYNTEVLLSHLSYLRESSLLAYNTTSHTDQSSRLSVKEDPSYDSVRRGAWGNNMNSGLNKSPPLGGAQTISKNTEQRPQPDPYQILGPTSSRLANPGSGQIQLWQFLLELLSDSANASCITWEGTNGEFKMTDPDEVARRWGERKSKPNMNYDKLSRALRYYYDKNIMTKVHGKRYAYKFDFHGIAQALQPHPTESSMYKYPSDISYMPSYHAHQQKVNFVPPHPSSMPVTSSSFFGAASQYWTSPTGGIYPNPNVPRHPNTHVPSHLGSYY
Procedure, shortened: (§1)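 After expression in yeast as GST fusions, human transcription factors were bound to glutathione beads, DNA-barcoded and mixed with a tag-only sample. The pools were incubated with 200 nmole of a 16-mer random double-stranded DNA library in Tris/NaCl/DTT/glycerol buffer (30 min, room temperature), washed and crosslinked with 0.1% formaldehyde. Proximity ligation with BsaI/T4 ligase ran for 1 h at 37 °C, before PCR amplification and sequencing on an Illumina NextSeq500. Binding signal is a hexamer's read frequency for a factor divided by its frequency for the tag-only sample.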

[2] = molecular target: T2, ELK1 (Homo sapiens, UniProt P19419 1-428); conditions: protein: recombinant; tags: N-terminal GST; dsDNA, one strand shown
T2 sequence: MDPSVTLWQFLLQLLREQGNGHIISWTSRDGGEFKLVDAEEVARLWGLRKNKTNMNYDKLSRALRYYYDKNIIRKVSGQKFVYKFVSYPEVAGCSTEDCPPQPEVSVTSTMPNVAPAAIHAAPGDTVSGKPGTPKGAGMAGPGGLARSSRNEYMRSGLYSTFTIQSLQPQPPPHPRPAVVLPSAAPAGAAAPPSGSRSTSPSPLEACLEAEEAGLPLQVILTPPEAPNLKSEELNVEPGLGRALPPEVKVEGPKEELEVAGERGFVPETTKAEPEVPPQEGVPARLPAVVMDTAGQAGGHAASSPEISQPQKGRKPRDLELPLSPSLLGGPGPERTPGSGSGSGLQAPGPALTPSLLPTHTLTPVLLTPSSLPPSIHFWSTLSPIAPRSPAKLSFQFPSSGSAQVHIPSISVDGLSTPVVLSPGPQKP
Procedure, shortened: as §1

[3] = molecular target: T3, GABPA (Homo sapiens, UniProt Q06546 1-454); conditions: protein: recombinant; tags: N-terminal GST; dsDNA, one strand shown
T3 sequence: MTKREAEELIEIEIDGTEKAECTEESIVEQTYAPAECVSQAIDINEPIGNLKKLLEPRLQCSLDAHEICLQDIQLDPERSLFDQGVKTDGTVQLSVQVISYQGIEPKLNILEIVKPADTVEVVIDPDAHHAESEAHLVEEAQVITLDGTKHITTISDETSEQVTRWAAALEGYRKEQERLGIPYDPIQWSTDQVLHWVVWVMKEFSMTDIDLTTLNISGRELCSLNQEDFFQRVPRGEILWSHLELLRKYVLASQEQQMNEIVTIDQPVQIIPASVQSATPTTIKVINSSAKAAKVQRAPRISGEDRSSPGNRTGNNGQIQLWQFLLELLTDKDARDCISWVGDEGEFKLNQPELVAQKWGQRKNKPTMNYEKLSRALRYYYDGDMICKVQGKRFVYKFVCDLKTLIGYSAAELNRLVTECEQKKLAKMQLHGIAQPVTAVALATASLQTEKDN
Procedure, shortened: as §1

[4] = molecular target: T4, ERG (Homo sapiens, UniProt P11308 1-479); conditions: protein: recombinant; tags: N-terminal GST; dsDNA, one strand shown
T4 sequence: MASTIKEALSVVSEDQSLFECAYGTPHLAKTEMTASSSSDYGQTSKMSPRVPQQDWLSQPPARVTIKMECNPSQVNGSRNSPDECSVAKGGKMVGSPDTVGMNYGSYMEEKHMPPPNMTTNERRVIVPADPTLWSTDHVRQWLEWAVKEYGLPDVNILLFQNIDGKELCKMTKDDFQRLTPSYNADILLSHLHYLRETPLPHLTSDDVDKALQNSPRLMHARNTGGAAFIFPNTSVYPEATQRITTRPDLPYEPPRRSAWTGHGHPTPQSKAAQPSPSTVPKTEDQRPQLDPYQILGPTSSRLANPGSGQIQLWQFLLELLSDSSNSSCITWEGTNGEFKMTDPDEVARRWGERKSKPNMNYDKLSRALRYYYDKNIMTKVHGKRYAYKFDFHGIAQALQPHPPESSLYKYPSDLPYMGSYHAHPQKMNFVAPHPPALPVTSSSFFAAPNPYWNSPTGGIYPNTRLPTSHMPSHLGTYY
Procedure, shortened: as §1

[5] = molecular target: ELF1 (Homo sapiens, UniProt P32519 1-619); conditions: protein: recombinant; tags: N-terminal GST; dsDNA, one strand shown
Procedure, shortened: as §1

[6] = molecular target: T5, EHF (Homo sapiens, UniProt Q9NZC4 1-300); conditions: protein: recombinant; tags: N-terminal GST; dsDNA, one strand shown
T5 sequence: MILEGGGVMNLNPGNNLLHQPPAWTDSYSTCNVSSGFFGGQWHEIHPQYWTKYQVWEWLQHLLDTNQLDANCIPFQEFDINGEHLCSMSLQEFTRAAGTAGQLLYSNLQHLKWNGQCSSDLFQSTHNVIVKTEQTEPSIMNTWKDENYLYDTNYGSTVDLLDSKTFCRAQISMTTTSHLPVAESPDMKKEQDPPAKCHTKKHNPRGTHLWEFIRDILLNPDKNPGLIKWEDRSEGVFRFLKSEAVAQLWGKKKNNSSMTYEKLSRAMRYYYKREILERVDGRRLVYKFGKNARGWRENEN
Procedure, shortened: as §1

[7] = molecular target: SPI1 (Homo sapiens, UniProt P17947 1-270); conditions: protein: recombinant; tags: N-terminal GST; dsDNA, one strand shown
Procedure, shortened: as §1

[8] = molecular target: SPIB (Homo sapiens, UniProt Q01892 1-262); conditions: protein: recombinant; tags: N-terminal GST; dsDNA, one strand shown
Procedure, shortened: as §1

[9] = molecular target: T6, ELK3 (Homo sapiens, UniProt P41970 1-407); conditions: protein: recombinant; tags: N-terminal GST; dsDNA, one strand shown
T6 sequence: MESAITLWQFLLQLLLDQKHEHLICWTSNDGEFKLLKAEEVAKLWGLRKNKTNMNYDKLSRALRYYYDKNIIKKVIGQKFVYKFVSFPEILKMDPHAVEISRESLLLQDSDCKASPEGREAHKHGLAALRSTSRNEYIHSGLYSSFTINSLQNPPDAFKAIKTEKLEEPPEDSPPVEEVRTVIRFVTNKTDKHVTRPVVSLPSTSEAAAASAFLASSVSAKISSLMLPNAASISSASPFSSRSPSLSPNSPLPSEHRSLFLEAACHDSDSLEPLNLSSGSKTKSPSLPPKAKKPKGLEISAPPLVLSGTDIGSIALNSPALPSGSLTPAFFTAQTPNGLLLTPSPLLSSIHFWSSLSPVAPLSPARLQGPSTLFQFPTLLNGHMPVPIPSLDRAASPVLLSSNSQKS
Procedure, shortened: as §1

[10] = molecular target: T7, FEV (Homo sapiens, UniProt Q99581 1-238); conditions: protein: recombinant; tags: N-terminal GST; dsDNA, one strand shown
T7 sequence: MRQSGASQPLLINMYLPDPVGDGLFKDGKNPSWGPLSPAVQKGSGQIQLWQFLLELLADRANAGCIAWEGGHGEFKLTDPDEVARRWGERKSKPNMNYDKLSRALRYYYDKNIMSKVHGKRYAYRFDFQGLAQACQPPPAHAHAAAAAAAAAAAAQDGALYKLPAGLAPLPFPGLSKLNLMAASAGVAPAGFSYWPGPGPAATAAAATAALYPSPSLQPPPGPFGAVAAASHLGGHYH
Procedure, shortened: as §1

[11] = molecular target: ETV5 (Homo sapiens, UniProt P41161 1-510); conditions: protein: recombinant; tags: N-terminal GST; dsDNA, one strand shown
Procedure, shortened: as §1

[12] = molecular target: HSF1 (Homo sapiens, UniProt Q00613 1-529); conditions: protein: recombinant; tags: N-terminal GST; chain copies: 3; dsDNA, one strand shown
Procedure, shortened: as §1

[13] = molecular target: T8, SPIC (Homo sapiens, UniProt Q8N5J4 1-248); conditions: protein: recombinant; tags: N-terminal GST; dsDNA, one strand shown
T8 sequence: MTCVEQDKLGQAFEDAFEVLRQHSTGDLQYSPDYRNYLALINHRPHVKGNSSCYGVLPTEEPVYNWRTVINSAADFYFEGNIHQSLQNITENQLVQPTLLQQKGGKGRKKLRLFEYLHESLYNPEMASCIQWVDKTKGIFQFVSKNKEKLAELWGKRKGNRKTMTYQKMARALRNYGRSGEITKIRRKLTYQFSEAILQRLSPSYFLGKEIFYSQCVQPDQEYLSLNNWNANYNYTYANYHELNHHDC
Procedure, shortened: as §1

[14] = molecular target: ELF4 (Homo sapiens, UniProt Q99607 1-663); conditions: protein: recombinant; tags: N-terminal GST; dsDNA, one strand shown
Procedure, shortened: as §1

[15] = molecular target: T9, ELK4 (Homo sapiens, UniProt P28324-2 1-405); conditions: protein: recombinant; tags: N-terminal GST; dsDNA, one strand shown
T9 sequence: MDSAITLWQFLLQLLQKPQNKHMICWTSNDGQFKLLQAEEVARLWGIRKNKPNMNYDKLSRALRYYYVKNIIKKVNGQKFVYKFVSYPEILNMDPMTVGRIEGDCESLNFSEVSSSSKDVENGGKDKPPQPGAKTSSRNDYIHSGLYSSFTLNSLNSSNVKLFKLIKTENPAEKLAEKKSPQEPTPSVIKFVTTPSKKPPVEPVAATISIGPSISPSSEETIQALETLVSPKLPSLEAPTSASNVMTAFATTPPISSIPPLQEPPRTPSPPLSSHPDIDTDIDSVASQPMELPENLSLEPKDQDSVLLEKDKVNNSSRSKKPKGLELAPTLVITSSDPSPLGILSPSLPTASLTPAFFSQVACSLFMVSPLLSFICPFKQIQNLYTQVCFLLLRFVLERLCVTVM
Procedure, shortened: as §1

[16] = molecular target: T10, ETV2 (Homo sapiens, UniProt O00321 1-342); conditions: protein: recombinant; tags: N-terminal GST; dsDNA, one strand shown
T10 sequence: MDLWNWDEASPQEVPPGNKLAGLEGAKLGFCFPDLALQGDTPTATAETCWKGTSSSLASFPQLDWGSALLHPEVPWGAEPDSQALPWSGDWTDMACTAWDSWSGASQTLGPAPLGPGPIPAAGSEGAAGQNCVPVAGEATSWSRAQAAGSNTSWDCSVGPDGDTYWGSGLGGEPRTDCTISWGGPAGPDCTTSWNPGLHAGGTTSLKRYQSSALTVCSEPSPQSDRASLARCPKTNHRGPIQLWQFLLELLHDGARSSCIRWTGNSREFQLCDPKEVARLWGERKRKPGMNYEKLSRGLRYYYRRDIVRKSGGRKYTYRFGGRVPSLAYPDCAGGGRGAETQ
Procedure, shortened: as §1

[17] = molecular target: T11, ELF3 (Homo sapiens, UniProt P78545 1-371); conditions: protein: recombinant; tags: N-terminal GST; dsDNA, one strand shown
T11 sequence: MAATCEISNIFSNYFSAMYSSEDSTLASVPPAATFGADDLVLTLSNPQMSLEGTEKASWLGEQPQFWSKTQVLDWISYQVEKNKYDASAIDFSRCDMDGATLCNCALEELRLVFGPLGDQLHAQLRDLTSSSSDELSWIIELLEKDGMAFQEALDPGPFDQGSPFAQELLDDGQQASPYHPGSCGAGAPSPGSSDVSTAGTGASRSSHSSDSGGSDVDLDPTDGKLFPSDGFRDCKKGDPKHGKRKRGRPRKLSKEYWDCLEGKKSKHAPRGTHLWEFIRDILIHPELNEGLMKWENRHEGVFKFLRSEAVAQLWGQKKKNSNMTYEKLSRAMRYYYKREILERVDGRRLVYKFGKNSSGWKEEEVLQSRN
Procedure, shortened: as §1

[18] = molecular target: CRX (Homo sapiens, UniProt O43186 1-299); conditions: protein: recombinant; tags: N-terminal GST; dsDNA, one strand shown
Procedure, shortened: as §1

[19] = molecular target: ETV1 (Homo sapiens, UniProt P50549 1-477); conditions: protein: recombinant; tags: N-terminal GST; dsDNA, one strand shown
Procedure, shortened: as §1

ELF4, sequence (Q99607 whole entry): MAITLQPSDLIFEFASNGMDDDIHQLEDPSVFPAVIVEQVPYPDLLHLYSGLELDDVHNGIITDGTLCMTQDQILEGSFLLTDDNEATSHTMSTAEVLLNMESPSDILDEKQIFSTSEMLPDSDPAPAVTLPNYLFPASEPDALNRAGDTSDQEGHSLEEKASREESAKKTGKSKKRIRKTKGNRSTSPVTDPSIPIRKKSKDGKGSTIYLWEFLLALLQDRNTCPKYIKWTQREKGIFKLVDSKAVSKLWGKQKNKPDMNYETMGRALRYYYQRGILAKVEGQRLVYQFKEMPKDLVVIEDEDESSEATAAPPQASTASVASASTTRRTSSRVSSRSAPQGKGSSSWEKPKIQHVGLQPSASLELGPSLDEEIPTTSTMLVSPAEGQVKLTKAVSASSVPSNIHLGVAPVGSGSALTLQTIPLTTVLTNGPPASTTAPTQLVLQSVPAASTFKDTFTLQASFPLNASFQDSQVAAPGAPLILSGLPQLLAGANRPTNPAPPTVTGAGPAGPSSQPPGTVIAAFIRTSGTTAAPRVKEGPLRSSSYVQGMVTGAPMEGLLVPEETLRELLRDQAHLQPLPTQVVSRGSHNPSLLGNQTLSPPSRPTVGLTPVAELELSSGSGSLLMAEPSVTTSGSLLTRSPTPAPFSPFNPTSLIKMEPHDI
ETV1, sequence (P50549 whole entry): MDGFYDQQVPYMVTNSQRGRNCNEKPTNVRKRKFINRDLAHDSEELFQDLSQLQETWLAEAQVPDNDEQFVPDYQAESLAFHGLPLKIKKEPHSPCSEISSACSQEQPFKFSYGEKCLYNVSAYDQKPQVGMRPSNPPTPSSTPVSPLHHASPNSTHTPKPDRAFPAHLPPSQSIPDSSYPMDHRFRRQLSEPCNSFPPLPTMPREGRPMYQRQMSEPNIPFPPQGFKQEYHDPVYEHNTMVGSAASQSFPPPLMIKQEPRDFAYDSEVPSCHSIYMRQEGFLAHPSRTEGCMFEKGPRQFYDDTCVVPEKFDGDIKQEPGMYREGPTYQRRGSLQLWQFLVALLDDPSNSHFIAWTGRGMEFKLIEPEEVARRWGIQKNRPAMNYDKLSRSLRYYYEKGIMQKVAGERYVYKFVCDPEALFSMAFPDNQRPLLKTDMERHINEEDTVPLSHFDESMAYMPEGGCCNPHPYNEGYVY
ELF1, sequence (P32519 whole entry): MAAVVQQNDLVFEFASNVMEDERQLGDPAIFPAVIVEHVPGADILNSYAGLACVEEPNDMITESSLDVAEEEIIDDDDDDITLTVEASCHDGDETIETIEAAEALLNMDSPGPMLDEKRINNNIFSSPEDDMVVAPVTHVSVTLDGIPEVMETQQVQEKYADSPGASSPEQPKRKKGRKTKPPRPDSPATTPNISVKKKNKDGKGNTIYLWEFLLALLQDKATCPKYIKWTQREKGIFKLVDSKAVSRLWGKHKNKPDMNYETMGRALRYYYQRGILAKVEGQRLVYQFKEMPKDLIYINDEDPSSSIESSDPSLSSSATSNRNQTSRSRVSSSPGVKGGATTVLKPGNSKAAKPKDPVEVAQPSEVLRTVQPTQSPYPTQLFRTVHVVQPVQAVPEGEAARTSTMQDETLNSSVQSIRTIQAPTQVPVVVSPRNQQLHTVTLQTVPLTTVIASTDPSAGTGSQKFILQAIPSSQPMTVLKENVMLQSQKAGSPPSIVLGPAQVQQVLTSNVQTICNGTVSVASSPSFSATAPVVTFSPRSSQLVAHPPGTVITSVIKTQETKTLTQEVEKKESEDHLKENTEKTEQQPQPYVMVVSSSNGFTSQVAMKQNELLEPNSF
SPIB, sequence (Q01892 whole entry): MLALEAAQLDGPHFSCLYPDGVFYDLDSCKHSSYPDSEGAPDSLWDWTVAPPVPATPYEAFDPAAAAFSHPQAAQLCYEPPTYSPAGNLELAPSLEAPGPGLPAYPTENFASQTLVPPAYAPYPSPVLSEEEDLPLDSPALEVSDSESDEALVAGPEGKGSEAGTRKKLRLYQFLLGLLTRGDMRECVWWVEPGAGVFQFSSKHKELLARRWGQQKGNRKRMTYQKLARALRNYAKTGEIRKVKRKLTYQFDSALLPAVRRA
ETV5, sequence (P41161 whole entry): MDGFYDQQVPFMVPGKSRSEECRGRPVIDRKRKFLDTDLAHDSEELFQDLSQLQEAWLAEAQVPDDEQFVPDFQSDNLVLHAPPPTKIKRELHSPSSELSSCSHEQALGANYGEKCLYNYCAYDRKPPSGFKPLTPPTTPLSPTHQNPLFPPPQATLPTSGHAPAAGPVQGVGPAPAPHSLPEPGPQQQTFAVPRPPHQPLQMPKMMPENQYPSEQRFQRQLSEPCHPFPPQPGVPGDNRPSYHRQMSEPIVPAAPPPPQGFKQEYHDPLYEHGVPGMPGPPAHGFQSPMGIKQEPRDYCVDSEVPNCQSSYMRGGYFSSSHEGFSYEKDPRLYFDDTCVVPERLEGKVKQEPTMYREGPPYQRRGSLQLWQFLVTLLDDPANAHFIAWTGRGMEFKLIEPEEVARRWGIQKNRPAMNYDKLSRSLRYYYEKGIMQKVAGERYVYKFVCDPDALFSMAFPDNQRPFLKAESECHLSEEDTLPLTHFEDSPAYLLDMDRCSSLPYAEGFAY
CRX, sequence (O43186 whole entry): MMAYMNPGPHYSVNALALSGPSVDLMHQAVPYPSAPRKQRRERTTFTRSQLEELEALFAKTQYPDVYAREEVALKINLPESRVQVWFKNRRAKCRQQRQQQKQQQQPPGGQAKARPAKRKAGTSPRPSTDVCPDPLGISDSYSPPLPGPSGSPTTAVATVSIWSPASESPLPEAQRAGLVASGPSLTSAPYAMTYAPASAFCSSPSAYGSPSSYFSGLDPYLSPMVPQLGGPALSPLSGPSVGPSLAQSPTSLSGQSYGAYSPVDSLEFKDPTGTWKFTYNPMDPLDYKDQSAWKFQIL
HSF1, sequence (Q00613 whole entry): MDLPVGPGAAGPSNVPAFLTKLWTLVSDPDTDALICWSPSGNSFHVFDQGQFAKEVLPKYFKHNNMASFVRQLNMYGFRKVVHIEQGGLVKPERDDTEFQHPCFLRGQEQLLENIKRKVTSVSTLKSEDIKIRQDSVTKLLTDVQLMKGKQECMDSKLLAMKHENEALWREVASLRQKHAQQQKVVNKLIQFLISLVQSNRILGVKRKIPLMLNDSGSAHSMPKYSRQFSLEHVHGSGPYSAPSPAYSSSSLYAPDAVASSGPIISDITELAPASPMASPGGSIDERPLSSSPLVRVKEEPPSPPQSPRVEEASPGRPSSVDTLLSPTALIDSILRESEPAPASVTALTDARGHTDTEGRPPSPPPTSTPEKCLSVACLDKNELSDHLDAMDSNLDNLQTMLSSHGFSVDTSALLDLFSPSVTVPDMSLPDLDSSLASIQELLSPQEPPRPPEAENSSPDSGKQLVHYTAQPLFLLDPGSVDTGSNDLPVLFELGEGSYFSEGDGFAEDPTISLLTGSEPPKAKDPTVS

## ACATTC
[1]
  binding signal: 1.41 fold enrichment (6-mer frequency, TF over GST control)
[2]
  binding signal: 1.32 fold enrichment (6-mer frequency, TF over GST control)
[3]
  binding signal: 1.31 fold enrichment (6-mer frequency, TF over GST control)
[4]
  binding signal: 1.23 fold enrichment (6-mer frequency, TF over GST control)
[5]
  binding signal: 1.37 fold enrichment (6-mer frequency, TF over GST control)
[6]
  binding signal: 1.25 fold enrichment (6-mer frequency, TF over GST control)
[7]
  binding signal: 1.24 fold enrichment (6-mer frequency, TF over GST control)
[8]
  binding signal: 1.23 fold enrichment (6-mer frequency, TF over GST control)
[9]
  binding signal: 1.35 fold enrichment (6-mer frequency, TF over GST control)
[10]
  binding signal: 1.21 fold enrichment (6-mer frequency, TF over GST control)
[11]
  binding signal: 1.39 fold enrichment (6-mer frequency, TF over GST control)
[12]
  binding signal: 2.56 fold enrichment (6-mer frequency, TF over GST control)
[13]
  binding signal: 1.22 fold enrichment (6-mer frequency, TF over GST control)
[14]
  binding signal: 1.32 fold enrichment (6-mer frequency, TF over GST control)
[15]
  binding signal: 1.22 fold enrichment (6-mer frequency, TF over GST control)
[16]
  binding signal: 1.23 fold enrichment (6-mer frequency, TF over GST control)
[17]
  binding signal: 1.31 fold enrichment (6-mer frequency, TF over GST control)
[18]
  binding signal: 1.4 fold enrichment (6-mer frequency, TF over GST control)
[19]
  binding signal: 1.29 fold enrichment (6-mer frequency, TF over GST control)
